Pf Dd2 inh = Plasmodium falciparum Dd2 growth inhibition | 4.3% of 120,000 active | Potency, µM (doses to about 28.9 µM), inactives show at the highest dose activity, negative = inhibition, most hits filed as inhibitors | P. falciparum Dd2 growth, SYBR Green, 72 h | AID 1347417; active means well fitted inhibition curve with a large enough effect;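 further: plate controls were DMSO vehicle for no effect and reference drug for full effect; nearly all actives have a fitted effect of over 65% in size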
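Infected erythrocytes (Dd2, 0.3% parasitemia, 2.5% hematocrit final) are added to compound in RPMI-1640/Albumax II medium, grown 72 h at 37C in low oxygen, then lysed with saponin/Triton-X containing SYBR Green and read by fluorescence.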
Starred values were filed as active, the others as inactive; i = inactive; [ ] = another dose, or the depositor's remark. The full list was thinned out, with hits kept by preference. Potency means the concentration at half of the fitted maximal effect.

SMILES	Pf Dd2 inh
CCn1cc(C(=O)N2CCN(c3ccc(C)cc3)C(C)C2)c(=O)c2cc(S(=O)(=O)N3CCCC3)ccc21 (stereo not given)	20%
CC(C)(C)c1ccc(C(=O)N2CCN(CCc3ccccn3)CC2)cc1	17%
CCOCCCNc1ncnc2c1CN(C1CCCNC1)C(=O)CN2C (stereo not given)	13%
Cc1cc(Nc2cccc(Cl)c2)nc2ccc(NC(=O)c3cncc(Br)c3)cc12	2.8µM*
COc1ccc(OCC(=O)Nc2ccc(Cl)c(-c3nc4ncccc4o3)c2)cc1	7.9µM*
COc1ccc(-c2nn(C)c3sc(C(=O)Nc4cccc(F)c4)cc23)cc1OC	2.5µM*
COc1ccc(-c2nc3scc(CCNS(=O)(=O)c4ccccc4F)n3n2)cc1	-11%
O=C(NCCc1ccccc1)[C@H]1CN(Cc2ccccc2)C[C@H]1C(=O)O	3%
Cc1ccc(Nc2c(-c3ccc(C)s3)nc3ncccn23)cc1	-19%
CN1CC2(CCCN(Cc3cc4ccccc4o3)C2)OC1=O (stereo not given)	9%
COCCCNc1nc(NCc2cccc(Cl)c2)c2cnn(C)c2n1	-9%
Cc1nc(-c2ccc(C)c(S(=O)(=O)N3CCC(C(=O)Nc4ccc(Cl)cc4)CC3)c2)no1	11µM*
Cc1ccc(-c2cc(C(=O)N3CCN(S(=O)(=O)c4ccc(Br)s4)CC3)[nH]n2)cc1C	3%
CC(C)(C)c1nnc2n1C(C(=O)NCc1ccc(F)cc1)CC2 (stereo not given)	20%
Cn1cc(S(=O)(=O)N2CCCCC2)cc1C(=O)NCc1ccc(Cl)cc1	11µM*
O=C([C@@H]1C[C@H](Oc2ccccc2)CN1C(=O)C1CCCCC1)N1CCOCC1	10%
CCn1ccc(C(=O)N2CCC3(CC2)CC(N(Cc2ccccc2)C2CC2)CCO3)n1 (stereo not given)	i
CC(C)Cc1cc(CNC(=O)[C@H]2CNC[C@H](C(=O)N3CCCC3)C2)no1	16%
COc1ccc(NC(=O)N2CCc3c(C(=O)NCCN4CCCCCC4)cccc32)cc1	2.8µM*
Cc1ccc(CSc2nc3cccnc3n2Cc2ccc(C(=O)NC3CCCCC3)cc2)cc1	-16%
CN(C)c1ccc(CN2CCCC3(CC(c4cccc(C(F)(F)F)c4)=NO3)C2)cc1 (stereo not given)	7%
Cn1cccc1C(=O)N1CCCN(S(=O)(=O)c2ccccc2)CCC(=O)NCC1	-11%
COc1ccc(C(=O)c2cn(Cc3cccc(C)c3)c3cc4c(cc3c2=O)OCO4)cc1	-7%
CCCc1nnsc1C(=O)N[C@@H]1COCC[C@@H]1OCC1CC1	-23%
CN(C)CC(=O)N1C[C@@H]2CN(c3cc(C4CC4)ncn3)C[C@]2(C(=O)O)C1	-6%
SMILES	Pf Dd2 inh
CNC(=O)[C@@H]1C[C@@H](O)CN1C1CCN(C(=O)C2CCCC2)CC1	4%
COC(=O)c1cncc(N2CCCC3(CCC(=O)N(Cc4ccccc4)C3)C2)n1 (stereo not given)	6%
Cc1cnc(C)c(-c2cc(O)c3c(c2)CN(C(=O)C2CCOC2)CCO3)n1 (stereo not given)	-16%
CC(C)c1ccc(NS(=O)(=O)c2ccc3[nH]c(=O)ccc3c2)cc1	-2%
O=C(c1ccc2c(c1)N(Cc1ccc(Cl)cc1)C(=O)c1ccccc1S2=O)N1CCOCC1 (stereo not given)	1%
c1ccc(-c2nc3ncccc3[nH]2)nc1	19%[44.1 µM]
